PubChem BioAssay (Tox21)
Inconclusive results are not listed. Calls of active or inactive are those of the source. Unless noted, calls come from the whole dose curve.

Experiments:
[1] = Nuclear factor erythroid 2-related factor 2/antioxidant responsive element (Nrf2/ARE) small molecule agonists: qHTS cell viability counter screen in human keratinocytes (AID 1919968; active = well fitted curve in the direction sought with a large enough effect in the repeat runs; an effect the other way counts as inactive or inconclusive; note: nearly all actives have a fitted effect of over 55% in size; note: potency is the fitted concentration of half-maximal effect)
Outline: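 CellTiter-Fluor fluorescence, read 1 h after reagent, gave viability in the same wells as the ARE-luciferase assay. KeratinoSens cells (1,500/well) had 23 h compound exposure at 37 C/5% CO2 following 5 h plating.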

[2] = target: Gonadotropin-releasing hormone receptor (Homo sapiens) (UniProt P30968); assay: Human gonadotropin-releasing hormone receptor (GnRHR) small molecule agonists, calcium flux assay in GnRHR-HEK293 cells (AID 1920063); note: nearly all actives have a fitted effect of over 35% in size
Outline: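 Agonist mode: compounds at 15 concentrations, in triplicate, went onto calcium dye-loaded GnRHR-HEK293 cells. Intracellular calcium was then followed as 480/540 nm fluorescence at 1 s intervals over 3 min.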

[3] = target: KiSS-1 receptor (Homo sapiens) (UniProt Q969F8); assay: Human kisspeptin (KISS1R) small molecule agonists, calcium flux assay in KISS1R-HEK293 cells (AID 1920064; active = well fitted curve in the direction sought with a large enough effect in the repeat runs; an effect the other way counts as inactive or inconclusive)
Outline: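 Agonist mode: intracellular calcium rise tracked at 1 s intervals over 3 min (480/540 nm) immediately after compound addition to dye-loaded KISS1R-HEK293 stable cells. Each compound tested at 15 concentrations in triplicate.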

[4] = G protein-coupled receptor (GPCR) small molecule agonists, calcium flux assay: HEK293 wild type cell line counter screen (AID 1920065)
Outline: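 Calcium flux counter screen: compound added in agonist mode at 15 concentrations in triplicate to dye-loaded parental HEK293 cells. Fluorescence (480/540) read kinetically for 3 min; ATP served as positive control.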

[5] = p53 small molecule agonists, cell-based qHTS assay with human liver microsomes: qHTS cell viability counter screen (AID 1963579); note: nearly all actives have a fitted effect of over 45% in size; note: potency is the fitted concentration of half-maximal effect
Outline: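 Metabolically activated exposure: compounds, human liver microsomes and NADPH (0.5 mg/mL final apiece) were added to p53RE-bla cells seeded 5 h earlier, left 16 h at 37 C, and then assessed for viability by CellTiter-Glo luminescence.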

[6] = p53 small molecule agonists, cell-based qHTS assay: qHTS cell viability counter screen (AID 1963581); note: nearly all actives have a fitted effect of over 45% in size; note: potency is the fitted concentration of half-maximal effect
Outline: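 Counter screen read by CellTiter-Glo luminescence (ATP content, 30 min at room temperature), run in the same wells as the beta-lactamase reporter read. HCT-116 p53RE-bla cells saw compounds for 16 h at 37 C.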

[7] = target: 5-hydroxytryptamine receptor 2A (Homo sapiens) (UniProt P28223); assay: 5-hydroxytryptamine receptor 2A (HTR2A) small molecule antagonists, cell-based qHTS assay (AID 1963586); note: nearly all actives have a fitted effect of over 45% in size; note: potency is the fitted concentration of half-maximal effect
Outline: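 CHO cells stably expressing human HTR2A were plated for 18 h at 37 C, then loaded with calcium dye for 1 h. Compounds were preincubated 5 min at room temperature before DOI (4 nM solution) was added. Kinetic fluorescence was read for 3 min.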

[8] = target: 5-hydroxytryptamine receptor 2A (Homo sapiens) (UniProt P28223); assay: 5-hydroxytryptamine receptor 2A (HTR2A) small molecule agonists, cell-based qHTS assay (AID 1963587); note: nearly all actives have a fitted effect of over 30% in size
Outline: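 HTR2A-CHO cells, plated 18 h at 37 C/5% CO2, dye-loaded 1 h at 37 C; compounds in DMSO added by pin tool (agonist mode). Intracellular calcium flux read as kinetic fluorescence on FDSS over 2 min at 1 s intervals.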

[9] = target: Muscarinic acetylcholine receptor M1 (Homo sapiens) (UniProt P11229); assay: Cholinergic receptor muscarinic 1 (CHRM1) small molecule antagonists, cell-based qHTS assay (AID 1963588); note: nearly all actives have a fitted effect of over 40% in size; note: potency is the fitted concentration of half-maximal effect
Outline: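 Compounds were tested at 15 concentrations in three independent runs. Dye-loaded CHRM1-CHO cells were exposed 5 min at room temperature before stimulation by acetylcholine added at 50nM. Intracellular calcium was read kinetically on FDSS for 3 min.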

[10] = target: Muscarinic acetylcholine receptor M1 (Homo sapiens) (UniProt P11229); assay: Cholinergic receptor muscarinic 1 (CHRM1) small molecule agonists, cell-based qHTS assay (AID 1963589); note: nearly all actives have a fitted effect of over 35% in size
Outline: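 Agonist-mode calcium-flux screen: compounds at 15 concentrations, three independent runs, were pin-transferred onto dye-loaded human CHRM1-CHO cells. Fluorescence was then recorded kinetically every second over minutes.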

[11] = cAMP Responsive Elements (CRE) small molecule agonists, cell-based qHTS assay (AID 1963590)
Outline: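 Agonist mode: compound added to CRE-bla HEK 293T cells (2,000/well, 18 h after plating) for 3 h at 37 C/5% CO2. Reporter activity detected via FRET beta-lactamase substrate, 2 h room-temperature loading.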

[12] = cAMP Responsive Elements (CRE) small molecule antagonists, cell-based qHTS assay (AID 1963591; active = well fitted inhibition curve with a large enough effect in the signal ratio in the repeat runs, not every such curve was filed as active; the % refers to the signal ratio)
Outline: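 Antagonist mode: compounds are added alongside the adenylyl cyclase activator NKH477 (0.25 uM final) to CRE-bla HEK293T cells for 3 h. LiveBLAzer FRET substrate, 2 h at room temperature, reports bla expression.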

[13] = target: Beta-2 adrenergic receptor (Homo sapiens) (UniProt P07550); assay: Adrenergic beta2 receptor (ADRB2) small molecule antagonists, cell-based qHTS assay (AID 1963592); note: series mostly up to about 92 µM; nearly all actives have a fitted effect of over 50% in size
Outline: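 Assay format: CHO-ADRB2 cells, 18-20hr seeding at 37C/5% CO2, then compound plus 1nM isoproterenol agonist mix for 0.5hr RT. Homogeneous time-resolved fluorescence cAMP detection after 1hr, expressed as 665/615 nm ratio.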

[14] = target: Beta-2 adrenergic receptor (Homo sapiens) (UniProt P07550); assay: Adrenergic beta2 receptor (ADRB2) small molecule agonists, cell-based qHTS assay (AID 1963593); note: potency is the fitted concentration of half-maximal effect;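 for activation: CHO cells stably overexpressing human ADRB2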
Outline: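 CHO cells stably over-expressing ADRB2 were plated overnight at 37C, then dosed with compounds plus a stimulation mix containing 100uM IBMX and 25uM Ro-20-1724 for 0.5hr at room temperature. cAMP was measured by HTRF competition, 1hr.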

[15] = target: D(2) dopamine receptor (Homo sapiens) (UniProt P14416); assay: Dopamine D2 receptor (DRD2) small molecule agonists, cell-based qHTS assay (AID 1963594); note: nearly all actives have a fitted effect of over 35% in size
Outline: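 HEK293 cells stably expressing DRD2 were cultured 24 h at 37 C, then given Ro20-1724 (0.1 mM final) and compounds for 10 min at room temperature. NKH477 (200nM) was then added for 30 min. cAMP was read by HTRF.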

[16] = target: D(2) dopamine receptor (Homo sapiens) (UniProt P14416); assay: Dopamine D2 receptor (DRD2) small molecule antagonists, cell-based qHTS assay (AID 1963595; active = well fitted inhibition curve with a large enough effect in the signal ratio in the repeat runs, with a control signal flat; the % refers to the signal ratio)
Outline: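 Cells were plated and grown for 24 h at 37 °C. Ro20-1724 (0.1 mM final) went in first, then compound for 10 min. NKH477 (200 nM) with quinpirole (12 nM) followed for 30 min at RT, then HTRF detection reagents for 1 h.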

[17] = p53 small molecule agonists, cell-based qHTS assay with human liver microsomes (AID 1963577);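 note: p53 response element beta-lactamase reporter cells with liver microsomes plus NADPH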
Outline: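 In this qHTS, p53 response-element beta-lactamase cells receive test compound together with a microsome/NADPH activating system (0.5 mg/mL final each) and are incubated 16 h at 37 C before LiveBLAzer fluorescence detection.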

[18] = p53 small molecule agonists, cell-based qHTS assay with rat liver microsomes (AID 1963578)
Outline: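 Agonist mode in p53RE-bla reporter cells, with compounds co-incubated 16 h at 37 C alongside 0.5 mg/mL rat liver microsomes and 0.5 mg/mL NADPH (final), followed by a 2 h LiveBLAzer detection step.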

[19] = p53 small molecule agonists, cell-based qHTS assay with rat liver microsomes: qHTS cell viability counter screen (AID 1963580); note: nearly all actives have a fitted effect of over 45% in size
Outline: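 Luminescent ATP readout (CellTiter-Glo, 30 min at room temperature) reports viability of p53RE-bla HCT-116 cells after 16 h at 37 C with test compounds under metabolic activation by rat liver microsomes and NADPH at 0.5 mg/mL final each.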

[20] = p53 small molecule agonists, cell-based qHTS assay (AID 1963582; active = well fitted activation curve with a large enough effect in the signal ratio in the repeat runs, not every such curve was filed as active; the % refers to the signal ratio)
Outline: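 Read-out is beta-lactamase FRET fluorescence after 2 h at room temperature with LiveBLAzer B/G substrate. p53 response element-bla cells were treated 16 h at 37 C with compounds in DMSO, added 5 h after seeding.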

Measured: Potency

Beta-2 adrenergic receptor (Homo sapiens), sequence (P07550 whole entry, looked up): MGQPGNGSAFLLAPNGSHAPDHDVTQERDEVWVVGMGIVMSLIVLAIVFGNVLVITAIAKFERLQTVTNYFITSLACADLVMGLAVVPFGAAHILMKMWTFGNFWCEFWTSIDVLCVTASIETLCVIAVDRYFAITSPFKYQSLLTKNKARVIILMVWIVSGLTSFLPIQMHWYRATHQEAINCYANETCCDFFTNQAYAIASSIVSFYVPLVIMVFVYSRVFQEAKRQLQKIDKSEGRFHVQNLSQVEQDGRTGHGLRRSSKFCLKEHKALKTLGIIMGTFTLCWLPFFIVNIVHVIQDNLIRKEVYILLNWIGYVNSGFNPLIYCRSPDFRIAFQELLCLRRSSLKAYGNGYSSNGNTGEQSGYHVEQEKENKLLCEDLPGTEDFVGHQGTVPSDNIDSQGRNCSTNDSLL
5-hydroxytryptamine receptor 2A (Homo sapiens), sequence (P28223 whole entry, looked up): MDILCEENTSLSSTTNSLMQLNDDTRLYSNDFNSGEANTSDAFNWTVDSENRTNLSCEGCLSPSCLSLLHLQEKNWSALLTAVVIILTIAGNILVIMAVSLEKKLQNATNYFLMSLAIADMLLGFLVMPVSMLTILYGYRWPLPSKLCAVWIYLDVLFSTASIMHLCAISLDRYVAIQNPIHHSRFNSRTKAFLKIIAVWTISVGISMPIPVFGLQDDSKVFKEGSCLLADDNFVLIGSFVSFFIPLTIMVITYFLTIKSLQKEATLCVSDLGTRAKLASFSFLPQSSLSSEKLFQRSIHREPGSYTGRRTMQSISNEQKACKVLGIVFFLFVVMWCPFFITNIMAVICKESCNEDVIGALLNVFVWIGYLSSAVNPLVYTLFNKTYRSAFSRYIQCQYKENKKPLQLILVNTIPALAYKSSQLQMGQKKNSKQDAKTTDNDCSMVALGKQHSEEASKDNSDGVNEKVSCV
D(2) dopamine receptor (Homo sapiens), sequence (P14416 whole entry, looked up): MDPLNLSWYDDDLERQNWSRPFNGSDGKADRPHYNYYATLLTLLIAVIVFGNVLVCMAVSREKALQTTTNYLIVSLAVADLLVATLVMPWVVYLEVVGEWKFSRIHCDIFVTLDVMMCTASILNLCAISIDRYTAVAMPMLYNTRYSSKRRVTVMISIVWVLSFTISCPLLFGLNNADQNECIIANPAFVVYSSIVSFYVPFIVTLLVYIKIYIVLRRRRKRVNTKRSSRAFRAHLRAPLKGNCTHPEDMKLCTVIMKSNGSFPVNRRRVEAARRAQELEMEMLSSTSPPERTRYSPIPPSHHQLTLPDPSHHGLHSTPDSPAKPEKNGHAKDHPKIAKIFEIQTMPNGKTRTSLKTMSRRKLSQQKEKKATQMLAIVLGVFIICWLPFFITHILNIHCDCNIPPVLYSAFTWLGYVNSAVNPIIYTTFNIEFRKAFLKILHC
KiSS-1 receptor (Homo sapiens), sequence (Q969F8 whole entry, looked up): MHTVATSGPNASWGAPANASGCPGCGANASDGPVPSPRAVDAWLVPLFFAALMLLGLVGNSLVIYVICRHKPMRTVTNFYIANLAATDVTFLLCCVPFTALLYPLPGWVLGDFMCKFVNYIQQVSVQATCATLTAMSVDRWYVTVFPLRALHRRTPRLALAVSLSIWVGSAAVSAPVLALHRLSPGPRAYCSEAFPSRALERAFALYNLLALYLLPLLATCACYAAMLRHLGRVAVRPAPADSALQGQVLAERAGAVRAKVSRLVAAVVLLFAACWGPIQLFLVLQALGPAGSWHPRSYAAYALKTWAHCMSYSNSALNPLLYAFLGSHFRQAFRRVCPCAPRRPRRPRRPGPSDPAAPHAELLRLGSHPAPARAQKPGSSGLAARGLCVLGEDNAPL
Muscarinic acetylcholine receptor M1 (Homo sapiens), sequence (P11229 whole entry, looked up): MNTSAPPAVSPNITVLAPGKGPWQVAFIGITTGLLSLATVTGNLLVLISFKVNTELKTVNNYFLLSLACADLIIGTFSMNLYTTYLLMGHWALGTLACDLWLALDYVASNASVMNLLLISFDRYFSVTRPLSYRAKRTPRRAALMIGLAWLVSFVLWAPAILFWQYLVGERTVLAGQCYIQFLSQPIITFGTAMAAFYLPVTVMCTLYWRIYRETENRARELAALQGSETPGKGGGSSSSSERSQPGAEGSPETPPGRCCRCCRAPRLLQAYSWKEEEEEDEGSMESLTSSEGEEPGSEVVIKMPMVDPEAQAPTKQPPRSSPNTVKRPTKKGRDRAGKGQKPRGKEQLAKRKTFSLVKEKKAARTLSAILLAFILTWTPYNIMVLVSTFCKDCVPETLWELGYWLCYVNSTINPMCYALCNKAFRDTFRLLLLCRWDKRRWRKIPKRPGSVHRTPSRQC
Gonadotropin-releasing hormone receptor (Homo sapiens), sequence (P30968 whole entry, looked up): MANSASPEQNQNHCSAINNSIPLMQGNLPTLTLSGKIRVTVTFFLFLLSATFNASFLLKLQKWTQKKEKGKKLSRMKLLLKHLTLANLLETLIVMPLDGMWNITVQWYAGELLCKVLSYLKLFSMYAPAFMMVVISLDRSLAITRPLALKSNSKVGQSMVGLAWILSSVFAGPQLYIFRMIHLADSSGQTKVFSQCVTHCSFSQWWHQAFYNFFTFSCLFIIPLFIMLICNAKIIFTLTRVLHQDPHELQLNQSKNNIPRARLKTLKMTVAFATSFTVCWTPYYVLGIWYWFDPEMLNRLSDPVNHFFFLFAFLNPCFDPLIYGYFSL

CCCCCCCC#N
active: [5] 32.4 µM
not listed: [17] | [18] | [19] | [20]
inactive: all other assays above

CC(=O)CC(=O)Nc1ccc(S(=O)(=O)O)cc1
not listed: [3] | [6]
inactive: all other assays above

O=C(Nc1ccc(Oc2ccc(Cl)cc2)c(Cl)c1)c1cc(I)cc(I)c1O
active: [1] 26.6 µM | [6] 5 µM
not listed: [3] | [11] | [13] | [14] | [20]
inactive: all other assays above

CCN(CC)CCOC(=O)C(c1ccccc1)C1CCCCC1 (stereo unspecified)
active: [9] 0.041 µM
not listed: [4] | [6] | [7] | [8] | [11] | [16] | [20]
inactive: all other assays above

O=C(NO)c1ccccc1
inactive: [1] | [2] | [3] | [18] | [19] | [6] | [10] | [16]
active: [14] 20.7 µM

c1ccc(-c2ccccn2)nc1
not listed: [3]
inactive: all other assays above

Cc1cc(O)c2c(O)c3c(O)cccc3cc2c1
inactive: [1] | [2] | [3] | [18] | [5] | [19] | [8] | [9] | [10] | [15] | [16]

CC(C)CCOC(=O)/C=C/c1ccccc1
not listed: [4] | [8] | [16] | [19]
inactive: all other assays above

CC1=CCC(C(C)C)C=C1 (stereo unspecified)
not listed: [4] | [9] | [11]
inactive: all other assays above

CCCOCC(C)OCC(C)O (stereo unspecified)
not listed: [4] | [6] | [14] | [19] | [20]
inactive: all other assays above

CC(C)NC(=O)c1ccc(C=O)cc1
not listed: [4] | [7] | [14] | [16]
inactive: all other assays above

OCCOCC#CCOCCO
not listed: [4] | [9] | [12] | [14] | [19]
inactive: all other assays above

CCCCCCCC/C=C\CCCCCCCC(=O)OCCO
not listed: [4] | [11] | [12] | [17] | [18] | [20]
inactive: all other assays above

CCNc1nc(NC(C)CC)nc(OC)n1 (stereo unspecified)
not listed: [4] | [5] | [12] | [18] | [20]
inactive: all other assays above

CCCCCCC1CCC(=O)O1 (stereo unspecified)
not listed: [4] | [7] | [11] | [14]
inactive: all other assays above

C#CCN(C)CCCOc1ccc(Cl)cc1Cl
active: [7] 16.3 µM
not listed: [3] | [9] | [10] | [15] | [16]
inactive: all other assays above

CC(CO)(CO)CO
not listed: [4] | [14] | [19] | [20]
inactive: all other assays above
